Reference: PubChem BioAssay
Activity calls are given as the source filed them.

How the values were obtained:
[1] = target: Albumin (Bos taurus) (UniProt P02769); experiment: compounds binding labelled BSA control protein – biochemical, small-molecule microarray, Alexa647 label, 635/667 nm fluorescence, artefact control for SMM control protein annotation, profiling panel (AID 1118); settings: BSA-A647 binding, fluorescence 635 nm, higher = more signal;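 further: score merges 667 nm emission intensity and signal-to-noise per printed compound spot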
Chain of Albumin (Bos taurus) (P02769 whole entry, looked up): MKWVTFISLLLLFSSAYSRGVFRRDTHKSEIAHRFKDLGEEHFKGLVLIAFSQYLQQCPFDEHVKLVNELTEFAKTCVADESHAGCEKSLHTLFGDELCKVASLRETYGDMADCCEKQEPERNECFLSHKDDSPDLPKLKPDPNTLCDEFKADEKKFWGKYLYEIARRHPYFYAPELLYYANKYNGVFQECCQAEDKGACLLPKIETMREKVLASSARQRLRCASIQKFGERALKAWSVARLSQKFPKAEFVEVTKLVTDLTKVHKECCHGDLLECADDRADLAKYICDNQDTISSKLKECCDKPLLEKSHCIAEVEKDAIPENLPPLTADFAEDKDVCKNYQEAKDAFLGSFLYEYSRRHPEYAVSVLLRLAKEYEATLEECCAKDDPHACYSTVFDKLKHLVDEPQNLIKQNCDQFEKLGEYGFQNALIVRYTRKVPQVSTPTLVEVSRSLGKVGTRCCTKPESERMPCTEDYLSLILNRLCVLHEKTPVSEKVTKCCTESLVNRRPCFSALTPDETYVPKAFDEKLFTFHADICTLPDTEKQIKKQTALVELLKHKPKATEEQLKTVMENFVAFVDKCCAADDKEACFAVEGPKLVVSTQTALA

[2] = probe aXIP binding to arrayed compounds – biochemical, NeuroSMM set, 635/667 nm fluorescence, primary screen (AID 1119); settings: small-molecule microarray, higher = more signal, called active from +8 up or from −8 down;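 further: probe is the protein aXip251-270 applied at 1 µg/mL to compound-printed slides; binding of probe to printed compounds measured as 667 nm fluorescence plus signal to noise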
[3] = probe aNOTCH3 binding on compound microarray – biochemical, small-molecule microarray, 635/667 nm fluorescence, primary screen (AID 1120); settings: higher = more signal;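 further: probe is a biotin-tagged antibody raised against NOTCH3 rather than NOTCH3 protein; score merges spot fluorescence near 667 nm with spot signal to noise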
[4] = probe aNOTCH2 binding on compound microarray – biochemical, small-molecule microarray, 635/667 nm fluorescence, primary screen (AID 1121); settings: higher = more signal;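 further: score merges feature fluorescence read at 667 nm with its signal to noise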
[5] = target: Carbonic anhydrase 2 (Homo sapiens) (UniProt P00918); experiment: compounds binding carbonic anhydrase 2 – biochemical, small-molecule microarray, Alexa647-labelled CAII, profiling panel (AID 1122); settings: CAII-A647 binding fluorescence, higher = more signal
[6] = COS7 lysate on small-molecule microarray, probe aHis, 635 nm (AID 1123); settings: COS7 cell lysate, fluorescence, higher = more signal;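 further: z-score combines 667nm fluorescence intensity with signal-to-noise per printed compound spot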
[7] = probe aLAP1 signal on lysate-treated microarray – cell lysate, small-molecule microarray, COS7 lysate, primary screen (AID 1124); settings: probe aLAP1, fluorescence, higher = more signal;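 further: lysate comes from COS7 cells expressing LAP1 and is applied at 0.3 µg/mL; score merges spot fluorescence near 667 nm with signal-to-noise over triplicate slides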
[8] = test system: Sam68 (KHDRBS1); experiment: compounds binding KHDRBS1 protein – biochemical, small-molecule microarray, 635 nm fluorescence, primary screen (AID 1125); settings: higher = more signal;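 further: score merges 667 nm channel intensity with signal to noise over triplicate slides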
[9] = test system: Chordin-like protein 2 (CHRDL2); experiment: compounds binding chordin-like 2 – biochemical, small-molecule microarray, 635 nm fluorescence, primary screen (AID 1126); settings: fluorescence 635 nm, higher = more signal;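 further: printed compound slides probed with Chrdl2 protein at 4 µg/mL for 1 h at 4 C; score merges 667 nm emission intensity with signal to noise over three replicate slides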
[10] = target: Concanavalin-A (Canavalia ensiformis) (UniProt P02866); experiment: compounds binding concanavalin A lectin – biochemical, small-molecule microarray, Alexa647 label, 635 nm, artefact control for SMM control protein annotation, primary screen (AID 1127); settings: ConA-A647 binding fluorescence, higher = more signal;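 further: z combines 667 nm emission intensity with signal-to-noise across three replicate slides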
Chain of Concanavalin-A (Canavalia ensiformis) (P02866 whole entry, looked up): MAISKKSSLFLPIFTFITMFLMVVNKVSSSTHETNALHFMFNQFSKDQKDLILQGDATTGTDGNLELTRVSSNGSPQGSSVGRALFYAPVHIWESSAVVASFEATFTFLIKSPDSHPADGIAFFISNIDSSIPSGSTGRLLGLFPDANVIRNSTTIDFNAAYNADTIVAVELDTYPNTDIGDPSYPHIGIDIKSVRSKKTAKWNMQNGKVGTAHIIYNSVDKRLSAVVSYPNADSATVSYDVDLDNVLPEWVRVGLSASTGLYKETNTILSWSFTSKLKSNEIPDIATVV

[11] = compounds binding Alexa647 anti-His antibody – biochemical, small-molecule microarray, 635 nm fluorescence, artefact control for SMM control protein annotation, primary screen (AID 1128); settings: higher = more signal;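 further: score merges feature fluorescence with signal-to-noise for each printed compound spot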
[12] = test system: Human papillomavirus type 1a E7 protein (residues 1-88); experiment: HPV1a E7 small-molecule binders, primary screen, biochemical, small-molecule microarray, residues 1-88, 635 nm (AID 1129); settings: small-molecule microarray binding, fluorescence 635 nm; higher = more signal
[13] = target: Focal adhesion kinase 1 (Homo sapiens) (UniProt Q05397); experiment: PTK2 protein binding on printed compound slides – biochemical, small-molecule microarray, 635/667 nm fluorescence, BSA, DTT, primary screen (AID 1130); settings: 635 nm fluorescence, higher = more signal;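 further: composite of spot emission at 667 nm and signal to noise over triplicate slides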
Chain of Focal adhesion kinase 1 (Homo sapiens) (Q05397 whole entry, looked up): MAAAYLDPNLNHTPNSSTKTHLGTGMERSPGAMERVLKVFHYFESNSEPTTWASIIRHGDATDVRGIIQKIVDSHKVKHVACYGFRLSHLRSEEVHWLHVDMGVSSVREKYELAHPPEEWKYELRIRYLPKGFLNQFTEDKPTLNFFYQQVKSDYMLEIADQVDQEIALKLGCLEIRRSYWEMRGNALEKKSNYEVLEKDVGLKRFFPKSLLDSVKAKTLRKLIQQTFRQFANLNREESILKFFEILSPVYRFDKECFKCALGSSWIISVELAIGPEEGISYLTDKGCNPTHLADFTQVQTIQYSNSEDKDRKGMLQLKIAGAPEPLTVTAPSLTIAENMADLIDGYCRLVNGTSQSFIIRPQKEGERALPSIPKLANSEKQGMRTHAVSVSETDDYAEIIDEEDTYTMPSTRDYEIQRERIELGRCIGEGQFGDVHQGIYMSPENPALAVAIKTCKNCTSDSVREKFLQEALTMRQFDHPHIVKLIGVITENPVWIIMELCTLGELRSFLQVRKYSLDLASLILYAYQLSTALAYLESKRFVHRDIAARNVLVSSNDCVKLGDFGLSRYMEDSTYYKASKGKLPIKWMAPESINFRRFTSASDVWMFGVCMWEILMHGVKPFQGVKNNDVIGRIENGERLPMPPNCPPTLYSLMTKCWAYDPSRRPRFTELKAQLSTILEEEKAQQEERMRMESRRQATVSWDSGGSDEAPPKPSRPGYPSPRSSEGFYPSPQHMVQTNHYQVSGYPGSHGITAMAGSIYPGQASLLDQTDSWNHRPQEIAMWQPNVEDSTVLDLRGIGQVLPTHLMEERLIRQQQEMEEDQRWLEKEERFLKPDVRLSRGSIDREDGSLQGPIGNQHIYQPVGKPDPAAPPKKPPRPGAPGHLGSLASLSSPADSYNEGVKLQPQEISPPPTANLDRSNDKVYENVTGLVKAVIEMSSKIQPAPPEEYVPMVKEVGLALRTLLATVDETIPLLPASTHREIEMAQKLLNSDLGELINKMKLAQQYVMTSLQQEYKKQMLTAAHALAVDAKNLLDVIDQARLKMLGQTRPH

[14] = test system: Fibrinogen (Alexa647-labelled); experiment: Alexa647-fibrinogen binding to printed small molecules – biochemical, small-molecule microarray, 635/667 nm fluorescence, artefact control for SMM control-protein annotation, profiling panel (AID 1131); settings: fibrinogen-A647 binding fluorescence, higher = more signal;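 further: z-score merges 667 nm fluorescence with per-spot signal-to-noise over triplicate slides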
[15] = target: Follistatin (Homo sapiens) (UniProt P19883); experiment: FST protein binding to printed compounds – biochemical, small-molecule microarray, 635/667 nm fluorescence, primary screen (AID 1132); settings: 635 nm fluorescence, higher = more signal
Chain of Follistatin (Homo sapiens) (P19883 whole entry, looked up): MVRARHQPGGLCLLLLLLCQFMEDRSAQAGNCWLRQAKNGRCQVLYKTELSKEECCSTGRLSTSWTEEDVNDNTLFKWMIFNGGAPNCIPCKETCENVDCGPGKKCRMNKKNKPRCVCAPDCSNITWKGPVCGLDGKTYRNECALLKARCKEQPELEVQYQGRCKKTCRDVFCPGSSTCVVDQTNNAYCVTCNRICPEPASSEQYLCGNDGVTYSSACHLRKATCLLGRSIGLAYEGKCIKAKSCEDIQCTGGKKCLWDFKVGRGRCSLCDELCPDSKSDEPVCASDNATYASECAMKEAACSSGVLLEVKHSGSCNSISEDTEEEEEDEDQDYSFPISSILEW

[16] = target: Fibroblast growth factor 2 (Homo sapiens) (UniProt P09038); experiment: basic fibroblast growth factor binding to printed compounds – biochemical, small-molecule microarray, 635/667 nm fluorescence, primary screen (AID 1133); settings: FGF2, fluorescence 635/667, higher = more signal
Chain of Fibroblast growth factor 2 (Homo sapiens) (P09038 whole entry, looked up): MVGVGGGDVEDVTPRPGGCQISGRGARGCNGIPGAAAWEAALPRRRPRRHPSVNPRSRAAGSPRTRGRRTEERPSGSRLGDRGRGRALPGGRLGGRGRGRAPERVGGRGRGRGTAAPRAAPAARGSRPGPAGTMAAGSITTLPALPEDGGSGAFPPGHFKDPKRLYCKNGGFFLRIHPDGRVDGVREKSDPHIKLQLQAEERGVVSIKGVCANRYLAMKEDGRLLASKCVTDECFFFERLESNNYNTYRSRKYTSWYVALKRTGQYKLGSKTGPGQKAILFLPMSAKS

[17] = JC-1 mitochondrial potential readout, lung cancer cells – cell-based, A549, JC-1 fluorescence, basal, 24 h, 100 nL, profiling panel (AID 1138); settings: higher = more signal;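 further: A549 lung adenocarcinoma cells under basal conditions with no added stimulus; test concentration not given here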
[18] = test system: Lefty1; experiment: Lefty1 protein binding to printed compounds – biochemical, small-molecule microarray, 635/667 nm fluorescence, primary screen (AID 1139); settings: fluorescence 635/667, higher = more signal
[19] = test system: wheat germ agglutinin (Triticum aestivum), Alexa647-labelled; experiment: Alexa647-WGA lectin binding to printed small molecules – biochemical, small-molecule microarray, 635/667 nm fluorescence, artefact control for SMM control-protein annotation, profiling panel (AID 1140); settings: WGA-A647 binding, 635 nm fluorescence, higher = more signal;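 further: score merges 667 nm feature emission with signal to noise over triplicate slides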
[20] = target: Luciferin 4-monooxygenase (Photinus pyralis) (UniProt P08659); experiment: inhibition of purified Photinus pyralis luciferase – biochemical, luminescence, purified enzyme, 2006 set, primary screen (AID 1141); settings: purified firefly luciferase, SteadyGlo luminescence, 30 min; higher = more signal, called active from +8 up or from −8 down;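 further: cell-free assay with purified firefly luciferase at 100 ng per well in PBS; test concentration not given here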
Chain of Luciferin 4-monooxygenase (Photinus pyralis) (P08659 whole entry, looked up): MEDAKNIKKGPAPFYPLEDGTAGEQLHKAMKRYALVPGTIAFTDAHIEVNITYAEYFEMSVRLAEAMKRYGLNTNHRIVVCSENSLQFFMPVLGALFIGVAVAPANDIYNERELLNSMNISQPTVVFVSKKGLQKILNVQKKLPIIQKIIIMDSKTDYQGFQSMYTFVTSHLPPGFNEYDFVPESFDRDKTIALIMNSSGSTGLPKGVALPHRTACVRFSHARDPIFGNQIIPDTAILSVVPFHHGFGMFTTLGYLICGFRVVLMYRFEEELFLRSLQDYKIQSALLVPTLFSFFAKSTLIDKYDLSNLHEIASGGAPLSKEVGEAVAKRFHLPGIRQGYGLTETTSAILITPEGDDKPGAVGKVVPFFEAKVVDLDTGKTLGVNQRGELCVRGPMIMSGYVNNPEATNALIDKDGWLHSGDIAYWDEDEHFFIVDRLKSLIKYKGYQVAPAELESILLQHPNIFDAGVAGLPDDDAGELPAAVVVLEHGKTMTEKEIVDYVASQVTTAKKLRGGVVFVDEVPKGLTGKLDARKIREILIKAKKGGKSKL

| Structure (SMILES) | composite z-score [1] | composite Z-score [2] | composite z-score [3] | composite z-score [4] | composite z-score [5] | composite z-score [6] | composite z-score [7] | composite z-score [8] | composite z-score [9] | composite z-score [10] | composite z-score [11] | composite z-score [12] | composite z-score [13] | composite z-score [14] | composite z-score [15] | composite z-score [16] | z-score [17] | composite z-score [18] | composite z-score [19] | z-score [20] |
| --- | --- | --- | --- | --- | --- | --- | --- | --- | --- | --- | --- | --- | --- | --- | --- | --- | --- | --- | --- | --- |
| CC(=O)OC(C/C=C\B1OC(C)(C)C(C)(C)O1)c1ccccc1 (stereo not given) | -0.274 | -0.806 (inactive) | -0.146 | -0.166 | -0.411 | -0.279 | -0.0949 | 0.0684 | 1.09 | -0.923 | -0.0541 | -0.373 | -0.379 | 0.221 | 0.0255 | -0.377 | 1.45 | -0.0863 | -0.405 | -1.54 (inactive) |
| CC(C)(C)OC(=O)CC[C@@]1(C(=O)NCc2ccccc2)N=C(c2ccc(OCCCO)cc2)O[C@@H]1c1ccccc1CN=[N+]=[N-] | 0.871 | 0.647 (inactive) | 0.33 | -0.0736 | 0.596 | 2.02 | 0.379 | 1.15 | -0.521 | 1.09 | 2.59 | 1.22 | -0.128 | 0.933 | 1.34 | 0.915 | 0.641 | 0.148 | 1.27 | -1.24 (inactive) |
| C=CCC(OC(C)=O)[C@@H]1[C@@H](N(Cc2cc3ccccc3o2)C(=O)c2ccc(-c3ccccc3)cc2)c2cc(OCCCO)ccc2N1C(=O)c1ccc(-c2ccccc2)cc1 (stereo not given in full) | 0.327 | -0.474 (inactive) | 0.061 | -0.148 | 0.301 | 0.568 | 0.0482 | -0.19 | -0.333 | -0.395 | -0.853 | -0.43 | 0.25 | -0.796 | 0.227 | -0.109 | 2.56 | -0.147 | -0.316 | -1.02 (inactive) |
| COCCOC(=O)N1C(=O)[C@@]2(c3cc(C#CC4(O)CCCCCC4)ccc31)[C@H](C(=O)NC[C@H](O)c1ccccc1)[C@H]1C(=O)O[C@H](c3ccccc3)[C@H](c3ccccc3)N1[C@@H]2c1ccccc1OCCO | -0.383 | 1.51 (inactive) | 0.0596 | -0.0956 | 0.668 | 1.04 | -0.0189 | 1.32 | 0.405 | 1.14 | 0.67 | 1.16 | 0.714 | 0.873 | 1.28 | 1.56 | -0.88 | 1.4 | 0.791 | -1.81 (inactive) |
| COCCOC(=O)N1C(=O)[C@@]2(c3cc(C#CC4(O)CCCCCC4)ccc31)[C@H](c1ccc(O)cc1)N1[C@H](c3ccccc3)[C@H](c3ccccc3)OC(=O)[C@H]1[C@@H]2C(N)=O | 0.93 | -0.108 (inactive) | 0.0196 | -0.044 | 0.704 | 1.81 | 1.34 | 1.33 | -0.485 | 0.641 | 1.53 | 0.745 | 1.36 | -0.173 | 0.419 | 0.308 | 0.446 | 0.462 | 0.706 | -1.37 (inactive) |
